Screen size: about 5,500 compounds; about 2,000 (36%) were called active. Not shown: some 18% with an inconclusive outcome. Cut-off read from the data, not from the text of the source: active = normalized growth mostly below about 0.91 (no sharp cut-off); inconclusive = no clear call, values can overlap the other calls; inactive = mostly above about 0.92. The list shows a part of the results.
Assay: chemical genetic growth profiling, strain panel (AID 1159580);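 note: tested at 20 µM; growth read once vehicle control cultures reached saturation at 30 °C; 1 = growth at the plate median or of vehicle wells; lower values mean less growth of the strain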
Conditions: S. cerevisiae deletion strains, growth OD
[1] = locus YAR019C, strain CDC15, stronger effect = lower value
[2] = locus YBL105C, strain PKC1, stronger effect = lower value
[3] = locus YBR135W, strain CKS1, stronger effect = lower value
[4] = locus YBR136W, strain MEC1, stronger effect = lower value
[5] = locus YBR160W, strain CDC28, stronger effect = lower value
[6] = locus YDL017W, strain CDC7, stronger effect = lower value
[7] = locus YDL028C, strain MPS1, stronger effect = lower value
[8] = locus YDL101C, strain DUN1, stronger effect = lower value
[9] = locus YDL108W, strain KIN28, stronger effect = lower value
[10] = locus YDL132W, strain cdc53, stronger effect = lower value
[11] = locus YDL214C, strain PRR2, stronger effect = lower value
[12] = locus YDR052C, strain DBF4, stronger effect = lower value
[13] = locus YDR054C, strain cdc34, stronger effect = lower value
[14] = locus YDR226W, strain ADK1, stronger effect = lower value
[15] = locus YDR477W, strain SNF1, stronger effect = lower value
[16] = locus YER123W, strain YCK3, stronger effect = lower value
[17] = locus YER133W, strain GLC7, stronger effect = lower value
[18] = locus YFL009W, strain cdc4, stronger effect = lower value
[19] = locus YFL029C, strain CAK1, stronger effect = lower value
[20] = locus YFR003C, strain YPI1, stronger effect = lower value
[21] = locus YFR019W, strain FAB1, stronger effect = lower value
[22] = locus YFR028C, strain CDC14, stronger effect = lower value
[23] = locus YGR040W, strain KSS1, stronger effect = lower value
[24] = locus YGR052W, strain FMP48, stronger effect = lower value
[25] = locus YGR092W, strain DBF2, stronger effect = lower value
[26] = locus YHR030C, strain SLT2, stronger effect = lower value
[27] = locus YHR079C, strain IRE1, stronger effect = lower value
[28] = locus YHR082C, strain KSP1, stronger effect = lower value
[29] = locus YHR205W, strain SCH9, stronger effect = lower value
[30] = locus YIL147C, strain SLN1, stronger effect = lower value
[31] = locus YJL095W, strain BCK1, stronger effect = lower value
[32] = locus YJL128C, strain PBS2, stronger effect = lower value
[33] = locus YJL157C, strain FAR1, stronger effect = lower value
[34] = locus YJR016C, strain ILV3, stronger effect = lower value
[35] = locus YJR066W, strain TOR1 (second series), stronger effect = lower value
[36] = locus YJR066W, strain TOR1, stronger effect = lower value
[37] = locus YKL048C, strain ELM1, stronger effect = lower value
[38] = locus YKL067W, strain YNK1, stronger effect = lower value
[39] = locus YKL101W, strain HSL1, stronger effect = lower value
[40] = locus YKL193C, strain SDS22, stronger effect = lower value
[41] = locus YKL203C, strain TOR2, stronger effect = lower value
[42] = locus YLR113W, strain HOG1, stronger effect = lower value
[43] = locus YLR133W, strain CKI1, stronger effect = lower value
[44] = locus YLR403W, strain SFP1, stronger effect = lower value
[45] = locus YML070W, strain DAK1, stronger effect = lower value
[46] = locus YMR001C, strain CDC5, stronger effect = lower value
[47] = locus YMR205C, strain PFK2 (second series), stronger effect = lower value
[48] = locus YMR277W, strain FCP1, stronger effect = lower value
[49] = locus YNL006W, strain LST8, stronger effect = lower value
[50] = locus YNL020C, strain ARK1, stronger effect = lower value
[51] = locus YNL161W, strain CBK1, stronger effect = lower value
[52] = locus YNL183C, strain NPR1, stronger effect = lower value
[53] = locus YNL207W, strain RIO2, stronger effect = lower value
[54] = locus YNL222W, strain SSU72, stronger effect = lower value
[55] = locus YNL307C, strain MCK1 (second series), stronger effect = lower value
[56] = locus YOL078W, strain AVO1, stronger effect = lower value
[57] = locus YOL136C, strain PFK27, stronger effect = lower value
[58] = locus YOR061W, strain CKA2, stronger effect = lower value
[59] = locus YOR119C, strain RIO1, stronger effect = lower value
[60] = locus YOR231W, strain MKK1, stronger effect = lower value
[61] = locus YOR329C, strain SCD5, stronger effect = lower value
[62] = locus YPL031C, strain PHO85, stronger effect = lower value
[63] = locus YPL153C, strain RAD53, stronger effect = lower value
[64] = locus YPL204W, strain HRR25, stronger effect = lower value
[65] = locus YPL209C, strain IPL1, stronger effect = lower value
[66] = locus YPL256C, strain CLN2, stronger effect = lower value
[67] = locus YPR025C, strain CCL1, stronger effect = lower value
[68] = locus YPR106W, strain ISR1, stronger effect = lower value
[69] = locus YPR111W, strain DBF20, stronger effect = lower value
[70] = strain NNK1, stronger effect = lower value
[71] = strain TSCII, stronger effect = lower value

Measured: normalized growth

COc1c(Br)csc1C(=O)O/N=C(/N)c1cc(C(F)(F)F)cc(C(F)(F)F)c1
inactive: [1] 0.994 | [2] 0.981 | [3] 0.99 | [4] 0.988 | [5] 0.979 | [6] 0.985 | [7] 0.988 | [8] 0.954 | [9] 0.987 | [10] 0.989 | [11] 1.05 | [12] 0.99 | [13] 0.989 | [14] 0.986 | [15] 1.05 | [16] 0.999 | [17] 1.03 | [18] 0.995 | [19] 0.96 | [20] 0.988 | [21] 1 | [22] 0.987 | [23] 1.06 | [24] 1.1 | [25] 1 | [26] 1.1 | [27] 1.07 | [28] 1.14 | [29] 1.03 | [30] 0.993 | [31] 1.09 | [32] 0.956 | [33] 1.01 | [34] 0.979 | [35] 0.99 | [36] 1.15 | [37] 1.01 | [38] 1.01 | [39] 1.05 | [40] 0.987 | [41] 1.14 | [42] 1.02 | [43] 1.03 | [44] 1.05 | [45] 1.04 | [46] 0.989 | [47] 0.999 | [48] 0.99 | [49] 0.995 | [50] 1.03 | [51] 0.982 | [52] 1.03 | [53] 0.989 | [54] 0.985 | [55] 1.05 | [56] 0.986 | [57] 1.03 | [58] 0.97 | [59] 1.13 | [60] 1.03 | [61] 0.995 | [62] 1.06 | [63] 1.04 | [64] 1.07 | [65] 0.985 | [66] 1.01 | [67] 0.987 | [68] 0.967 | [69] 0.964 | [70] 1 | [71] 0.993

Cc1cc(/C(N)=N\OC(=O)C(C)(C)C)cc(/C(N)=N\OC(=O)C(C)(C)C)c1
inactive: [1] 0.977 | [2] 0.985 | [3] 0.992 | [4] 0.969 | [5] 0.98 | [6] 0.989 | [7] 0.949 | [8] 0.985 | [9] 0.983 | [10] 0.987 | [11] 0.968 | [12] 0.996 | [13] 0.985 | [14] 0.979 | [15] 0.991 | [16] 0.974 | [17] 0.977 | [18] 0.982 | [19] 0.986 | [20] 0.989 | [21] 0.979 | [22] 0.983 | [23] 0.979 | [24] 1.02 | [25] 1.02 | [26] 0.904 | [27] 1.02 | [28] 1.06 | [29] 0.974 | [30] 0.964 | [31] 0.992 | [32] 0.937 | [33] 1 | [34] 0.993 | [35] 0.962 | [36] 1 | [37] 0.987 | [38] 0.953 | [39] 0.954 | [40] 0.983 | [41] 1.08 | [43] 1 | [44] 0.997 | [45] 0.966 | [46] 0.969 | [47] 0.991 | [48] 0.972 | [49] 0.984 | [50] 0.989 | [51] 0.988 | [52] 1.03 | [53] 0.989 | [54] 0.979 | [55] 0.947 | [56] 0.992 | [57] 0.962 | [58] 1 | [59] 1.03 | [60] 1 | [61] 0.99 | [62] 0.997 | [63] 0.965 | [64] 0.969 | [65] 0.991 | [66] 0.922 | [67] 0.989 | [68] 0.978 | [69] 0.954 | [70] 0.982 | [71] 0.967
active: [42] 0.858

Cn1ncc(C(=O)O/N=C(/N)c2cc(C(F)(F)F)cc(C(F)(F)F)c2)c1-n1cccc1
inactive: locus YAL013W, strain DEP1, stronger effect = lower value 1.02 | locus YBR229C, strain ROT2, stronger effect = lower value 1.01 | [8] 1.01 | locus YDL134C, strain PPH21, stronger effect = lower value 1.02 | locus YDR150W, strain NUM1, stronger effect = lower value 0.963 | locus YEL061C, strain CIN8, stronger effect = lower value 0.999 | locus YGR078C, strain PAC10, stronger effect = lower value 1 | [26] 0.972 | locus YHR087W, strain rtc3, stronger effect = lower value 0.996 | locus YJR043C, strain POL32, stronger effect = lower value 0.999 | locus YJR075W, strain HOC1, stronger effect = lower value 0.972 | locus YKL190W, strain CNB1, stronger effect = lower value 1.01 | locus YLR039C, strain RIC1, stronger effect = lower value 0.958 | locus YLR058C, strain SHM2 (second series), stronger effect = lower value 1 | locus YLR085C, strain ARP6, stronger effect = lower value 0.984 | locus YLR262C, strain YPT6, stronger effect = lower value 1.03 | locus YML094W, strain GIM5, stronger effect = lower value 0.988 | locus YMR219W, strain ESC1, stronger effect = lower value 1 | locus YMR263W, strain SAP30, stronger effect = lower value 0.934 | locus YMR307W, strain GAS1, stronger effect = lower value 1.03 | locus YNL153C, strain GIM3, stronger effect = lower value 0.996 | locus YNL298W, strain CLA4 (second series), stronger effect = lower value 1.02 | locus YNL322C, strain KRE1, stronger effect = lower value 0.991 | locus YNR030W, strain Alg12, stronger effect = lower value 1.02 | locus YOL006C, strain TOP1, stronger effect = lower value 0.98 | locus YPL055C, strain LGE1, stronger effect = lower value 0.88 | locus YPL241C, strain CIN2, stronger effect = lower value 0.935 | locus YPR135W, strain CTF4, stronger effect = lower value 0.961

Reference: PubChem BioAssay AID1159580 (chemical genetic matrix, 2015)
